Measurements taken from PubChem BioAssay AID2132 (NMMLSC, 2009).
A number with no mark means an inactive call. Calls of active or inactive are those of the source.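 Rule for the calls: active = inhibition above 20%; inactive = the rest.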 Peptide text beside a SMILES is read from it. * marks the point of attachment. Cbz = O=C(OCc1ccccc1)*

Assay: inhibition of 26S proteasome fluorogenic peptide cleavage, counter-screen for 26S proteasome disassembly project, biochemical, fluorogenic peptides, secondary (AID 2132)
Conditions: yeast 26S proteasome, fluorogenic peptide cleavage rate; with Ac-nLPnLD-amc; at 100 µM; stronger effect = higher value

Row | SMILES | inhibition
1 | CC(=O)N1C(=O)C(=C2C=C(C)OC(C)=C2)c2ccccc21 | 20%
2 | CC(C)C[C@@H](C=O)NC(=O)[C@H](CC(C)C)NC(=O)[C@H](CC(C)C)NC(=O)OCc1ccccc1 (Cbz-Leu-Leu-Leu-aldehyde) | 27% (active)
